# Source: PubChem BioAssay (NCI)
# Compounds without any hit were thinned out: in the full panel of roughly 83,000, 20% have a hit.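 48-hour exposure, single concentration, 96-well plates; percent growth endpoint where 0 means no net growth. Active: below 10.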 A number with no mark means an inactive call. Active and inactive are the calls of the source.
# Tests used:
# Experiment in all cases: NCI-60 one-dose screen, 48 h (100 = growth as untreated, 0 = no growth, -100 = all killed)
# HCT-15 colon = test system: HCT-15 colon
# HT29 colon = test system: HT29 colon
# SNB-75 CNS = test system: SNB-75 CNS
# SNB-19 CNS = test system: SNB-19 CNS
# U251 CNS = test system: U251 CNS
# PC-3 prostate = test system: PC-3 prostate
# SK-MEL-5 melanoma = test system: SK-MEL-5 melanoma
# UACC-62 melanoma = test system: UACC-62 melanoma
# LOX IMVI melanoma = test system: LOX IMVI melanoma
# SK-MEL-28 melanoma = test system: SK-MEL-28 melanoma
# SK-MEL-2 melanoma = test system: SK-MEL-2 melanoma
# EKVX NSCLC = conditions: 10 µM unless noted
# SN12C renal = test system: SN12C renal
# UO-31 renal = test system: UO-31 renal
# TK-10 renal = test system: TK-10 renal
# ACHN renal = test system: ACHN renal
# CAKI-1 renal = test system: CAKI-1 renal
# A498 renal = test system: A498 renal
# CCRF-CEM leukemia = test system: CCRF-CEM leukemia
# MOLT-4 leukemia = conditions: 10 µM unless noted
smiles,measurement,setting,value
O=C1NC(=S)/C(=C/c2cn(-c3ccccc3)nc2-c2ccccc2)S1,growth,HCT-15 colon; 10 µM unless noted,20%
same,growth,HT29 colon; 10 µM unless noted,22.9%
same,growth,SNB-75 CNS; 10 µM unless noted,80.7%
same,growth,SNB-19 CNS; 10 µM unless noted,14.3%
same,growth,U251 CNS; 10 µM unless noted,14.6%
same,growth,PC-3 prostate; 10 µM unless noted,34.9%
same,growth,SK-MEL-5 melanoma; 10 µM unless noted,-42.3% (active)
same,growth,UACC-62 melanoma; 10 µM unless noted,6.83% (active)
same,growth,LOX IMVI melanoma; 10 µM unless noted,28.9%
same,growth,SK-MEL-28 melanoma; 10 µM unless noted,20.5%
same,growth,SK-MEL-2 melanoma; 10 µM unless noted,-4.17% (active)
same,growth,EKVX NSCLC,2.24% (active)
same,growth,SN12C renal; 10 µM unless noted,16%
same,growth,UO-31 renal; 10 µM unless noted,16.7%
same,growth,TK-10 renal; 10 µM unless noted,34.3%
same,growth,ACHN renal; 10 µM unless noted,20.1%
same,growth,CAKI-1 renal; 10 µM unless noted,28.3%
same,growth,A498 renal; 10 µM unless noted,-4.62% (active)
same,growth,CCRF-CEM leukemia; 10 µM unless noted,30.9%
Cc1cc(C(NC(=O)C2CC3(CC(Nc4cccc5c4C(=O)N(C4CCC(=O)NC4=O)C5=O)C3)C2)c2ccc3c(c2)OC(F)(F)O3)c(O)c2ncccc12 (stereo not drawn),growth,HCT-15 colon; 10 µM unless noted,21.1%
same,growth,HT29 colon; 10 µM unless noted,29.1%
same,growth,SNB-75 CNS; 10 µM unless noted,25.1%
same,growth,SNB-19 CNS; 10 µM unless noted,7.79% (active)
same,growth,U251 CNS; 10 µM unless noted,7.11% (active)
same,growth,PC-3 prostate; 10 µM unless noted,17.8%
same,growth,SK-MEL-5 melanoma; 10 µM unless noted,-64.5% (active)
same,growth,UACC-62 melanoma; 10 µM unless noted,-41% (active)
same,growth,LOX IMVI melanoma; 10 µM unless noted,-4.96% (active)
same,growth,SK-MEL-28 melanoma; 10 µM unless noted,0.772% (active)
same,growth,SK-MEL-2 melanoma; 10 µM unless noted,-4.6% (active)
same,growth,EKVX NSCLC,6.4% (active)
same,growth,SN12C renal; 10 µM unless noted,14.1%
same,growth,UO-31 renal; 10 µM unless noted,-5.11% (active)
same,growth,TK-10 renal; 10 µM unless noted,36.1%
same,growth,ACHN renal; 10 µM unless noted,5.49% (active)
same,growth,CAKI-1 renal; 10 µM unless noted,10.6%
same,growth,A498 renal; 10 µM unless noted,115%
same,growth,CCRF-CEM leukemia; 10 µM unless noted,-7.69% (active)
CC/C(=C(\c1ccc(O)cc1)c1ccc(OCCN(C)C(=O)COCCNC(=O)Cc2ccc3c(c2)CN([C@@H]2CCC(=O)NC2=O)C3=O)cc1)c1ccccc1,growth,HCT-15 colon; 1 µM,110%
same,growth,HCT-15 colon; 10 µM,99.5%
same,growth,HT29 colon; 1 µM,110%
same,growth,HT29 colon; 10 µM,80.1%
same,growth,SNB-75 CNS; 1 µM,44.9%
same,growth,SNB-75 CNS; 10 µM,4.63% (active)
same,growth,SNB-19 CNS; 1 µM,64.8%
same,growth,SNB-19 CNS; 10 µM,49.8%
same,growth,U251 CNS; 1 µM,97.4%
same,growth,U251 CNS; 10 µM,80%
same,growth,PC-3 prostate; 1 µM,26.7%
same,growth,PC-3 prostate; 10 µM,18.7%
same,growth,SK-MEL-5 melanoma; 1 µM,83.7%
same,growth,SK-MEL-5 melanoma; 10 µM,31.8%
same,growth,UACC-62 melanoma; 1 µM,93.4%
same,growth,UACC-62 melanoma; 10 µM,77.8%
same,growth,LOX IMVI melanoma; 1 µM,101%
same,growth,LOX IMVI melanoma; 10 µM,90.4%
same,growth,SK-MEL-28 melanoma; 1 µM,90.4%
same,growth,SK-MEL-28 melanoma; 10 µM,57%
same,growth,SK-MEL-2 melanoma; 1 µM,82.5%
same,growth,SK-MEL-2 melanoma; 10 µM,56.8%
same,growth,SN12C renal; 1 µM,73.9%
same,growth,SN12C renal; 10 µM,38.1%
same,growth,UO-31 renal; 1 µM,92%
same,growth,UO-31 renal; 10 µM,91.6%
same,growth,TK-10 renal; 1 µM,105%
same,growth,TK-10 renal; 10 µM,84.2%
same,growth,ACHN renal; 1 µM,104%
same,growth,ACHN renal; 10 µM,102%
same,growth,CAKI-1 renal; 1 µM,99.2%
same,growth,CAKI-1 renal; 10 µM,90.1%
same,growth,A498 renal; 1 µM,117%
same,growth,A498 renal; 10 µM,98.2%
same,growth,CCRF-CEM leukemia; 1 µM,-2.66% (active)
same,growth,CCRF-CEM leukemia; 10 µM,-7.62% (active)
CN(C)c1nc(NCCNS(=O)(=O)c2ccc(C3=Nc4c(N)nc(N)nc4NC(c4ccc(Cl)cc4)C3)cc2)nc(N2CCOCC2)n1 (stereo not drawn),growth,HCT-15 colon; 10 µM unless noted,61%
same,growth,HT29 colon; 10 µM unless noted,30%
same,growth,SNB-75 CNS; 10 µM unless noted,57.9%
same,growth,SNB-19 CNS; 10 µM unless noted,46.6%
same,growth,U251 CNS; 10 µM unless noted,49.5%
same,growth,PC-3 prostate; 10 µM unless noted,26.4%
same,growth,SK-MEL-5 melanoma; 10 µM unless noted,20.1%
same,growth,UACC-62 melanoma; 10 µM unless noted,66.6%
same,growth,LOX IMVI melanoma; 10 µM unless noted,-2.54% (active)
same,growth,SK-MEL-28 melanoma; 10 µM unless noted,66.4%
same,growth,SK-MEL-2 melanoma; 10 µM unless noted,98.5%
same,growth,EKVX NSCLC,37.6%
same,growth,SN12C renal; 10 µM unless noted,37%
same,growth,UO-31 renal; 10 µM unless noted,59.9%
same,growth,TK-10 renal; 10 µM unless noted,86.8%
same,growth,ACHN renal; 10 µM unless noted,69.2%
same,growth,CAKI-1 renal; 10 µM unless noted,41.7%
same,growth,A498 renal; 10 µM unless noted,108%
same,growth,CCRF-CEM leukemia; 10 µM unless noted,17.3%
same,growth,MOLT-4 leukemia,13.9%
CCN(C(=O)CN1C(=O)/C(=C/c2ccco2)SC1=S)C1CCS(=O)(=O)C1 (stereo not drawn),growth,HCT-15 colon; 10 µM unless noted,88.8%
same,growth,HT29 colon; 10 µM unless noted,102%
same,growth,SNB-75 CNS; 10 µM unless noted,75.3%
same,growth,SNB-19 CNS; 10 µM unless noted,91.8%
same,growth,U251 CNS; 10 µM unless noted,104%
same,growth,PC-3 prostate; 10 µM unless noted,109%
same,growth,SK-MEL-5 melanoma; 10 µM unless noted,91.9%
same,growth,UACC-62 melanoma; 10 µM unless noted,92.6%
same,growth,LOX IMVI melanoma; 10 µM unless noted,90.6%
same,growth,SK-MEL-28 melanoma; 10 µM unless noted,98%
same,growth,SK-MEL-2 melanoma; 10 µM unless noted,99.2%
same,growth,EKVX NSCLC,98%
same,growth,SN12C renal; 10 µM unless noted,106%
same,growth,UO-31 renal; 10 µM unless noted,83.6%
same,growth,TK-10 renal; 10 µM unless noted,121%
same,growth,ACHN renal; 10 µM unless noted,114%
same,growth,CAKI-1 renal; 10 µM unless noted,91.4%
same,growth,A498 renal; 10 µM unless noted,105%
same,growth,CCRF-CEM leukemia; 10 µM unless noted,105%
COc1ccc(OC)c(Cn2cc(C#N)c(N)c2C(=O)c2ccc(Br)cc2)c1,growth,HCT-15 colon; 10 µM unless noted,26.2%
same,growth,HT29 colon; 10 µM unless noted,4.97% (active)
same,growth,SNB-75 CNS; 10 µM unless noted,50.4%
same,growth,SNB-19 CNS; 10 µM unless noted,55.3%
same,growth,U251 CNS; 10 µM unless noted,26.3%
same,growth,PC-3 prostate; 10 µM unless noted,66%
same,growth,SK-MEL-5 melanoma; 10 µM unless noted,26.6%
same,growth,UACC-62 melanoma; 10 µM unless noted,29.9%
same,growth,LOX IMVI melanoma; 10 µM unless noted,49.6%
same,growth,SK-MEL-28 melanoma; 10 µM unless noted,54.3%
same,growth,SK-MEL-2 melanoma; 10 µM unless noted,4.44% (active)
same,growth,EKVX NSCLC,58.2%
same,growth,SN12C renal; 10 µM unless noted,64.4%
same,growth,UO-31 renal; 10 µM unless noted,34.6%
same,growth,TK-10 renal; 10 µM unless noted,62.4%
same,growth,ACHN renal; 10 µM unless noted,84.9%
same,growth,CAKI-1 renal; 10 µM unless noted,45.2%
same,growth,A498 renal; 10 µM unless noted,86.7%
same,growth,CCRF-CEM leukemia; 10 µM unless noted,44.3%
same,growth,MOLT-4 leukemia,20.4%
